# In the library only some 17% were active in any assay of this set; here they are far more common.
# TDP1 cell CPT – qHTS for Inhibitors of human tyrosyl-DNA phosphodiesterase 1 (TDP1): qHTS in cells in presence of CPT. chicken DT40 Tdp1-/-;hTDP1 cells + 20 nM CPT, ATP luminescence, 48 h. Potency, µM (titrated, usually from 46.2 µM), most hits filed as inhibitors. hit rate 12% among 420,000; note: nearly all actives have a fitted effect of over 55% in size
#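 Cell growth measured by CellTiter-Glo luminescence after a minimum 48 h, 37 C compound exposure with 20 nM CPT in Tdp1-knockout DT40 cells stably expressing hTDP1, seeded 400/well; qHTS titration format.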
# ClpP mod – qHTS Assay for Activators of ClpP; purified B. subtilis ClpP, FRET peptide cleavage, 20 min; Potency, µM (doses to about 57.5 µM); hit rate 1.9% among 340,000; AID 651965, 2013; active = well fitted falling curve with a large enough effect; inconclusive = small, poorly fitted or top-dose-only effect; inactive = no such curve, though single readings can be large or run the other way; note: the source files actives as falling curves though it sought activators and does not explain the sign; nearly all actives have a fitted effect of over 65% in size
# Target sequence (P80244 whole entry, looked up): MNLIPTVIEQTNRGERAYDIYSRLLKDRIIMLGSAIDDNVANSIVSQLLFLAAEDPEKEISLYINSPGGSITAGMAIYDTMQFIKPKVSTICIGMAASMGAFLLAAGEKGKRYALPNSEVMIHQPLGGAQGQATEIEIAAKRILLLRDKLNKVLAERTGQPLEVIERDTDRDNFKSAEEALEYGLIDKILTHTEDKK
#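 Buffer: 100 mM Tris/HCl pH8, 100 mM KCl, 0.05% low protease BSA, 2.5% glycerol, 0.01% Tween-20. ClpP 10 microg/mL final; 20 min RT; delta FRET normalized to ADEP and DMSO controls.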
# DT40 TDP1 no CPT – qHTS for Inhibitors of human tyrosyl-DNA phosphodiesterase 1 (TDP1): qHTS in cells in absence of CPT; DT40 Tdp1-/- hTDP1 cells, no CPT, ATP luminescence, 48 h; Potency, µM (highest dose often 46.2 µM), most hits filed as inhibitors; AID 686978, 2013; hit rate 15% among 420,000; note: nearly all actives have a fitted effect of over 55% in size
#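 Compound effects on proliferation are scored in DT40 Tdp1-/-;hTDP1 cells in the absence of CPT. ATP levels (CellTiter-Glo luminescence) are recorded after a ≥48 hr, 37 °C incubation.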
# TDP1 block – qHTS Assay for Inhibitors of Tyrosyl-DNA Phosphodiesterase (TDP1). Potency, µM (doses to about 130 µM), usual class: inhibitors. hit rate 0.28% among 350,000. recombinant TDP1, AlphaScreen DNA substrate cleavage; note: nearly all actives have a fitted effect of over 40% in size
#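 Signal: AlphaScreen proximity between streptavidin donor and anti-FITC acceptor beads on intact substrate. Reaction: Tdp1 1 nM, substrate 15 nM final, 5 min RT after 15 min compound preincubation.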
# A number is an active result; – = inactive; ? = inconclusive; · = not tested or not shown; [ ] = remark or other dose. Unless noted, calls come from the whole dose curve; as a rule, active = well fitted curve in the direction sought with a large enough effect; inconclusive = small, poorly fitted or top-dose-only effect, or another doubt; inactive = no such curve, though single readings can be large; an effect the other way counts as inactive or inconclusive.
SMILES,TDP1 cell CPT,ClpP mod,DT40 TDP1 no CPT,TDP1 block
C=CCn1c(SCC#N)nc2cc(Cl)ccc2c1=O,?,–,13µM,–
COc1ccccc1C(=O)NCCSCc1ccccc1Cl,–,7.08µM,?,–
CCc1nnc2c3ccccc3nc(Nc3ccccc3OC)n12,–,?,?,–
CCOCCCNC(=O)c1cc2c(=O)n3cccc(C)c3nc2s1,–,–,–,·
COc1ccc(-c2nc3ccc(C)cn3c2CC2CCCCC2)cc1OC,18µM,–,18µM,·
Cc1ccc(CNC(=O)c2nn(C)c3c2CS(=O)(=O)c2ccccc2-3)cc1,16µM,–,?,–
Cc1cccc(C)c1OCc1nc2c3cnn(-c4ccccc4Br)c3ncn2n1,10µM,–,?,–
CCN(CC)C(=O)c1ccc2sc([C@H]3C[C@H](O)[C@@H](CO)O3)nc2c1,–,–,–,·
O=C(c1ccco1)N1CCC2(CC1)CN(c1ccc(-c3ccccc3)cc1)C2,7.3µM,·,9.2µM,·
COC(=O)c1[nH]nc(C(=O)OC(C)(C)C)c1-c1ccccc1,16µM,–,13µM,–
CCc1ccc2ncc3c(-c4ccc(F)cc4)nn(CC(=O)NC4CCCCC4)c3c2c1,–,–,–,–
CCOC(=O)c1cc(-c2ccccc2)n(-c2cccc(C(=O)Nc3cccc(C)c3)c2)c1C,?,–,23.1µM,–
Brc1ccccc1-n1nnc(-c2cnc3ccccc3c2)n1,?,–,18µM,·
O=C1CCC/C=C/C[C@H](CC(=O)N(CCO)Cc2ccccc2)C(=O)N[C@@H](Cc2ccccc2)CO1,?,–,21µM,–
Cc1cc(Sc2nnc(N)s2)c2ccccc2n1,1.8µM,–,2.9µM,–
COc1cc(/C=C/C(=O)Nc2nnc(CC(C)(C)C)s2)cc(OC)c1OC,?,–,20.6µM,–
C=CC[C@@H](CC(=O)N[C@@H](CO)Cc1ccccc1)C(=O)NC[C@@H](OC(=O)[C@@H](CC=C)CC(=O)OC(C)(C)C)c1ccccc1,21µM,–,?,–
O=C(Oc1ccc(Cl)cc1)c1cc(-c2ccc3c(c2)OCCO3)on1,–,?,–,–
CCOC(=O)c1ccc(NC(=O)CCc2c(C)nc3nc[nH]n3c2=O)cc1,–,–,–,–
CCn1c(/C=C/c2ccccc2)nc2ccccc21,?,14µM,26µM,–
COc1cc(NC(=O)c2cccs2)c(OC)cc1NC(=O)Nc1ccc(F)cc1,?,·,23.1µM,·
Cc1nn(C)cc1CN1CCCC(C(=O)c2ccc(-c3ccccc3)cc2)C1 (centres undefined),?,·,21µM,–
CCOc1ccccc1C(=O)Nc1ccc(-n2nncc2C(C)(C)C)cc1,21µM,–,15µM,–
Cc1c(NC(=O)COC(=O)c2cc(-c3cccc4ccccc34)nc3ccccc23)c(=O)n(-c2ccccc2)n1C,?,–,–,–
Cc1ccc(CN(Cc2cccn2-c2nnc(N3CCCC3=O)s2)C(=O)Nc2ccccc2Cl)cc1,?,–,?,–
SMILES,TDP1 cell CPT,ClpP mod,DT40 TDP1 no CPT,TDP1 block
O=C1OCC/C1=C\OCCCO/C=C1\CCOC1=O,–,–,–,–
CCOC(=O)C1CCC(=O)N1Cc1c[nH]c2ccccc12 (centres undefined),–,–,–,·
CCC1CN(CC(=O)NCc2cc(C)n(C)n2)Cc2cc(OC)ccc2O1 (centres undefined),–[9.04 µM],·,–,·
CC(=O)N(C[C@@H](O)CO)c1c(I)c(C(=O)NC[C@@H](O)CO)c(I)c(C(=O)NC[C@@H](O)CO)c1I,·,·,·,–
COc1ccc(N2CCN(Cc3nc4c(c(=O)[nH]c(=O)n4C)n3CC(C)C)CC2)cc1,–,–,–,–
O=C(C1CCCN(S(=O)(=O)c2ccc(Br)cc2)C1)N1CCN(Cc2ccccc2)CC1 (centres undefined),16µM,–,?,–
CC(/C=N/NC(=O)CSc1nc(C)cc(C)n1)=C\c1ccccc1,?,–,?,–
Cc1cc(C)n2c(NC3CCCCC3)c(CC(C)C)nc2n1,?,–,18µM,·
Cc1ccccc1NC(=O)CN1C(=O)C2C3CC(C(Br)C3Br)C2C1=O (centres undefined),?,–,16µM,–
N#Cc1cccc(NC(=O)N2CC[C@@]3(CCCN(S(=O)(=O)c4ccccc4)C3)C2)c1,?,·,21µM,·
Nc1nnc(SCc2nc3scc(-c4ccccc4)c3c(=O)[nH]2)s1,23.1µM,–,18.4µM,·
O=C(C=Cc1ccccc1Cl)c1ccccc1,?,·,16.4µM,·
Cc1ccn(-c2ccc(NC(=O)c3cccs3)cc2)n1,?,·,12µM,·
CC(C)(C)c1ccc(C(=O)Nc2cccc([N+](=O)[O-])c2)cc1,16.4µM,–,18.4µM,–
CC(C)Cn1c2c(c(O)c(C(=O)Nc3nccs3)c1=O)CCCC2,16µM,–,?,–
Cc1noc2ncnc(N3CCN(c4cccc(C(F)(F)F)c4)CC3)c12,12µM,–,8.2µM,–
CC1(C)Cc2c(c(N3CCCC3)nc3sc4c(N5CCN(CCO)CC5)ncnc4c23)CO1,16.4µM,–,11.2µM,–
COc1ccc(-c2nc(NC(=O)c3[nH]c(C)c(C(C)=O)c3C)sc2C)cc1,?,·,?,–
CSc1ccccc1C(=O)NCc1nc(-c2cccc(NC(=O)c3ccoc3C)c2)oc1C,?,·,21µM,·
Cc1ccc(-c2c(C(=O)N/N=C/c3cccnc3)nnn2-c2nonc2N)cc1,–,·,–,–
Cc1ccc(C(=O)O)cc1NC1(c2ccccc2)C(=O)c2ccccc2C1=O,–,–,–,–
CC(=O)c1ccc(OCc2nnn(CC(=O)O)c2-c2ccccc2)cc1,–,–,–,·
Cc1ccc(C)c(N2CCN(C(=O)c3nn(C)c4c3CS(=O)(=O)c3ccccc3-4)CC2)c1,23µM,–,23µM,–
Cc1ccc2oc(-c3ccc(C)c(NC(=O)c4ccc(-c5ccccc5[N+](=O)[O-])o4)c3)nc2c1,·,–,·,–
CCCOc1ccc(-c2nc(C#N)c(N3CCc4ccccc4C3)o2)cc1,?,16µM,?,–
Cc1cc2ncc(C(N)=O)cn2n1,–,·,–,–
CC(C)CNCC(=O)N1c2ccccc2Sc2ccccc21,16.4µM,–,?,–
COc1ccc(C(CC(=O)Nc2ccc(C)cn2)N2Cc3ccccc3C2=O)cc1 (centres undefined),–,·,?,·

# High-throughput results deposited in PubChem BioAssay by National Center for Advancing Translational Sciences (NCATS).
